From PubChem BioAssay
The list is not random: actives were taken first. Their share in the collection is about 19%.
HepG2 viability: HepG2 cytotoxicity, counter-screen for TGF-b inhibitors; HepG2 CAGA-GFP viability, ATP luminescence, 18 h; Potency, µM (top dose mostly 46.1 µM), inactives show at the top dose activity change, negative = cytotoxicity, most hits filed as cytotoxic; 410,000 compounds, 0.76% hits; AID 588856; further: potency means the concentration at half of the fitted maximal effect
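HepG2 CAGA-GFP cells (1000/well, DMEM with 1% FBS) received compound, then TGF-beta at 500 pg/mL final, and were incubated 18 hours at 37 degrees C. Viability was read by CellTiter-Glo luminescence. Media-only wells were set as complete cell-killing and DMSO as no toxicity.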
S-ASM inh: inhibitors of human secretory acid sphingomyelinase; P17405; placental ASM, HMU-PC fluorogenic substrate, 60 min; Potency, µM (series often up to 57.5 µM), for inactives: at the top dose activity change, negative = inhibition, hits mostly inhibitors; 340,000 compounds, 0.006% hits; AID 504937; further: potency means the concentration at half of the fitted maximal effect
Target sequence (P17405 47-631 limits assumed): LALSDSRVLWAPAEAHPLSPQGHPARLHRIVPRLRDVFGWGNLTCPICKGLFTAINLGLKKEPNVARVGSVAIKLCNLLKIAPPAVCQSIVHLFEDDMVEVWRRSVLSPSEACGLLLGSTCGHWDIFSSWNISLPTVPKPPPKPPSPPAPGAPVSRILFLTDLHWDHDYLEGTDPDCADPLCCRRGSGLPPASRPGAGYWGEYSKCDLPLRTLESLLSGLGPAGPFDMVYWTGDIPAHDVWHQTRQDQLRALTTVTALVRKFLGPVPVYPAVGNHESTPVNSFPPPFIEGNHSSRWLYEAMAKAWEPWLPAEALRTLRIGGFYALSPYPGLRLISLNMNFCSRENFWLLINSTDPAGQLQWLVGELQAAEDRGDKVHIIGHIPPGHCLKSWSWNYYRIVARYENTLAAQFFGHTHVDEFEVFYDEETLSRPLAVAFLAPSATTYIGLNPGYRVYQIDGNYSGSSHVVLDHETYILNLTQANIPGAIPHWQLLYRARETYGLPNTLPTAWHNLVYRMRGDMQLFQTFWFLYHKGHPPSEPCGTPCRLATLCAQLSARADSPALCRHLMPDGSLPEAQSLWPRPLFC
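HMU-PC0 cleavage (9 uM final) by human placental ASM, 60 min at 37 °C following 10 min compound exposure at RT; stopped at pH 10, fluorescence Ex 386/Em 447 nm.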
IL-1B inflam inh: inhibitors of inflammasome signaling (IL-1 beta secretion) | THP-1 LPS/ATP IL-1B secretion, AlphaLISA, 16 h; hits give low values | activity change, % at 57.5 µM | 360,000 compounds, 4.7% hits | AID 743279; in the data active means activity change below about -50%; inconclusive means mostly about -30% to -49%; further: on the % scale 0 is the no-effect control and ±100 the full control effect
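THP-1 cells pretreated 1 hr with compounds (up to 57.5 uM final), then stimulated with LPS (250 ng/mL final) plus ATP (1.25 mM final); secreted IL-1B measured by AlphaLISA after 16 hr, decreased signal indicating inhibition.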
DT40 TDP1 no CPT: qHTS for Inhibitors of human tyrosyl-DNA phosphodiesterase 1 (TDP1): qHTS in cells in absence of CPT. DT40 Tdp1-/- hTDP1 cells, no CPT, ATP luminescence, 48 h. Potency, µM (doses to about 46.2 µM), for inactives: at the highest dose activity change, negative = growth inhibition, most hits filed as inhibitors. 420,000 compounds, 15% hits. AID 686978, 2013; further: potency means the concentration at half of the fitted maximal effect; on the % scale 0 is the no-effect control and ±100 the full control effect; nearly all actives have a fitted effect of over 55% in size
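Growth of hTDP1-complemented DT40 Tdp1-knockout cells is measured by ATP luminescence after at least 48 hr compound exposure at 37 °C, with DMSO substituting for the 20 nM CPT used in the parallel screen.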
TDP1 cell CPT: growth inhibition of DT40 Tdp1-/-;hTDP1 cells with camptothecin (screen for TDP1 inhibitors). chicken DT40 Tdp1-/-;hTDP1 cells + 20 nM CPT, ATP luminescence, 48 h. Potency, µM (series often up to 46.2 µM), without a hit: at the highest dose activity change, negative = growth inhibition, usual class: inhibitors. 420,000 compounds, 12% hits. AID 686979; further: potency means the concentration at half of the fitted maximal effect; on the % scale 0 is the no-effect control and ±100 the full control effect; nearly all actives have a fitted effect of over 55% in size
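Cell growth measured by CellTiter-Glo luminescence after a minimum 48 h, 37 C compound exposure with 20 nM CPT in Tdp1-knockout DT40 cells stably expressing hTDP1, seeded 400/well; qHTS titration format.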
TGFb inhibitor: inhibitors of TGF-b signaling; HepG2 CAGA-GFP TGF-b/SMAD3 reporter, GFP fluorescence, 18 h; TGF-beta stimulated, 500 pg/mL final; Potency, µM (highest dose often 46.1 µM), without a hit: top-dose activity, negative = inhibition, most hits filed as inhibitors; 410,000 compounds, 1.2% hits; further: potency means the concentration at half of the fitted maximal effect; on the % scale 0 is the no-effect control and ±100 the full control effect; nearly all actives have a fitted effect of over 65% in size
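Using HEPG2 CAGA-GFP reporter cells at 1000 cells/well, we pinned test compounds, stimulated with recombinant TGF-beta (500 pg/mL final) and measured total well GFP after 18 h.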
Active calls of the source: *; ! = not confirmed by another sample. Unless noted, the call rests on the fitted dose curve; in most records, active means well fitted curve in the direction sought with a large enough effect; inconclusive means small, poorly fitted or top-dose-only effect, or another doubt; inactive means no such curve, though single readings can be large; an effect the other way counts as inactive or inconclusive.

How did CC(=O)Nc1cccc(-c2cccc3nccn23)c1 do in these assays?
HepG2 viability: 4%; IL-1B inflam inh: 21; DT40 TDP1 no CPT: -29%; TDP1 cell CPT: -1%; TGFb inhibitor: 38%

Results for O=C(O)C(Cc1ccccc1)N1C(=O)C2C3CCC(C3)C2C1=O (stereo unspecified) ?
HepG2 viability: -22%; IL-1B inflam inh: 0; DT40 TDP1 no CPT: -6%; TDP1 cell CPT: -16%; TGFb inhibitor: 6%

How did COc1ccc(NC(=O)c2oc3ccccc3c2NC(=O)c2ccco2)cc1 do in these assays?
HepG2 viability: -6%; S-ASM inh: -12%; DT40 TDP1 no CPT: 18µM*; TDP1 cell CPT: inconclusive; TGFb inhibitor: 18%

Results for O=C(Nc1cc(F)cc(F)c1)c1ccc(NCCCN2CCCCCC2)c([N+](=O)[O-])c1 ?
HepG2 viability: -24%; S-ASM inh: -10%; IL-1B inflam inh: -76*; DT40 TDP1 no CPT: inconclusive; TDP1 cell CPT: inconclusive; TGFb inhibitor: 20%

What do the screens show for `CC1=C(C(N)=O)C(c2ccc(C(C)C)cc2)n2nc(SCc3ccccc3)nc2N1` (stereo unspecified)?
HepG2 viability: -3%; DT40 TDP1 no CPT: -6%; TDP1 cell CPT: -1%; TGFb inhibitor: -13%

How did COC(=O)C1=CN(c2ccc(OC)cc2)C=C(C(=O)OC)C1c1ccc(C)c([N+](=O)[O-])c1 do in these assays?
HepG2 viability: 4%; S-ASM inh: -2%; IL-1B inflam inh: -6; DT40 TDP1 no CPT: 21µM*; TDP1 cell CPT: inconclusive; TGFb inhibitor: 1%

Results for CCn1c(=NC(=O)c2ccc(S(=O)(=O)N3CCOCC3)cc2)sc2cccc(OC)c21 ?
HepG2 viability: 6%; S-ASM inh: 16%; IL-1B inflam inh: -12; DT40 TDP1 no CPT: 13µM*; TDP1 cell CPT: 15µM*; TGFb inhibitor: -4%

What do the screens show for `CCc1nc(N2CCN(C(=O)c3ccccc3)CC2)c(C#N)c2c1COC(C)(C)C2`?
HepG2 viability: -29%; S-ASM inh: 3%; IL-1B inflam inh: 0; DT40 TDP1 no CPT: 15µM*; TDP1 cell CPT: 18µM*; TGFb inhibitor: 18%

How did Oc1ccc(NCc2ccccc2OCc2ccccc2F)cc1 do in these assays?
HepG2 viability: 11µM*!; S-ASM inh: -6%; IL-1B inflam inh: -6; DT40 TDP1 no CPT: 16µM*; TDP1 cell CPT: 18µM*; TGFb inhibitor: 10µM*!

What do the screens show for `Cc1cc2nc(-c3cccc(NC(=O)COc4ccc(C(C)C)cc4)c3)oc2cc1C`?
HepG2 viability: 11%; DT40 TDP1 no CPT: 16µM*; TDP1 cell CPT: 21µM*; TGFb inhibitor: 11%

Results for COC(=O)c1cc(OC)c(OC)cc1NCC(=O)Nc1cccc(C(F)(F)F)c1 ?
HepG2 viability: -7%; S-ASM inh: 195%; IL-1B inflam inh: -12; DT40 TDP1 no CPT: inconclusive; TDP1 cell CPT: -29%; TGFb inhibitor: -45%

Results for CCN(CC)c1ccc(NC(=O)c2cnn(-c3ccccc3)c2-n2cccc2)c(C)c1 ?
HepG2 viability: -16%; DT40 TDP1 no CPT: 10µM*; TDP1 cell CPT: 15µM*; TGFb inhibitor: 0%

Results for CCCOP(=O)(c1ccc(N(C)C)cc1)C(Nc1ccccc1)c1ccc(N(C)C)cc1 (stereo unspecified) ?
HepG2 viability: -1%; S-ASM inh: -2%; IL-1B inflam inh: 6; DT40 TDP1 no CPT: 2.3µM*; TDP1 cell CPT: 8.2µM*; TGFb inhibitor: inconclusive

How did Cc1cccc(NC2=C/C(=N/S(=O)(=O)c3cccs3)c3ccccc3C2=O)c1 do in these assays?
HepG2 viability: 1%; S-ASM inh: -14%; IL-1B inflam inh: -83*; DT40 TDP1 no CPT: 3.3µM*; TDP1 cell CPT: 3.7µM*; TGFb inhibitor: inconclusive

How did COc1ccc2[nH]c(=O)c(CNc3ccccc3)cc2c1 do in these assays?
HepG2 viability: -22%; S-ASM inh: 46%; IL-1B inflam inh: -6; DT40 TDP1 no CPT: inconclusive; TDP1 cell CPT: 4.1µM*; TGFb inhibitor: -21%

Results for Cc1nc2ccc(NC(=O)c3ccc([N+](=O)[O-])cc3)cc2[nH]1 ?
HepG2 viability: 0%; S-ASM inh: -3%; IL-1B inflam inh: 3; DT40 TDP1 no CPT: 16µM*; TDP1 cell CPT: inconclusive; TGFb inhibitor: 18%

Results for O=C(Cn1cnc2sc(-c3ccccc3)cc2c1=O)NCc1ccco1 ?
HepG2 viability: 0%; S-ASM inh: -5%; IL-1B inflam inh: 16; DT40 TDP1 no CPT: 5.8µM*; TDP1 cell CPT: 6.5µM*; TGFb inhibitor: 27%

What do the screens show for `COc1cc2c(cc1OC)C(COc1ccc3c(C)cc(=O)oc3c1)N(C(=O)c1ccc(C)cc1)CC2` (stereo unspecified)?
HepG2 viability: -13%; DT40 TDP1 no CPT: inconclusive; TDP1 cell CPT: inconclusive; TGFb inhibitor: 1%

How did O=C(C1CCCCN1S(=O)(=O)c1ccc(F)cc1)N1CCN(c2ccccc2F)CC1 (stereo unspecified) do in these assays?
HepG2 viability: -21%; S-ASM inh: 4%; IL-1B inflam inh: 17; DT40 TDP1 no CPT: inconclusive; TDP1 cell CPT: -26%; TGFb inhibitor: 0%

What do the screens show for `CCc1ccccc1N1CC(C(=O)Nc2nccs2)CC1=O` (stereo unspecified)?
HepG2 viability: -4%; S-ASM inh: 3%; IL-1B inflam inh: 21; DT40 TDP1 no CPT: -20%; TDP1 cell CPT: -8%; TGFb inhibitor: -3%

Results for CC(C)Cc1ccc([C@H](C)C(=O)O)cc1 ?
HepG2 viability: -15%; S-ASM inh: -1%; IL-1B inflam inh: -9; DT40 TDP1 no CPT: -2%; TDP1 cell CPT: 4%; TGFb inhibitor: 2%

How did CCc1cccc(C)c1NC(=O)CN1C(=O)C2(SCC(=O)N2c2cc(C)cc(C)c2)c2ccccc21 (stereo unspecified) do in these assays?
HepG2 viability: 1%; DT40 TDP1 no CPT: 16µM*; TDP1 cell CPT: 18µM*; TGFb inhibitor: -8%

What do the screens show for `CCCCN(C)c1c(N2CCC(C(=O)OCC)CC2)c(=O)c1=O`?
HepG2 viability: 3%; S-ASM inh: 3%; IL-1B inflam inh: 13; DT40 TDP1 no CPT: 4%; TDP1 cell CPT: 18%; TGFb inhibitor: 4%

Results for CCOc1ccc(NC(=S)N(CCN2CCOCC2)Cc2ccc3c(c2)CCCN3CC)cc1 ?
HepG2 viability: -30%; S-ASM inh: 0%; IL-1B inflam inh: 0; DT40 TDP1 no CPT: inconclusive; TDP1 cell CPT: inconclusive; TGFb inhibitor: inconclusive

Results for O=c1c(O)c(-c2ccc(O)c(O)c2)oc2cc(O)ccc12 ?
HepG2 viability: -29%; S-ASM inh: -10%; IL-1B inflam inh: -83*; DT40 TDP1 no CPT: 6.7µM*; TDP1 cell CPT: 23µM*; TGFb inhibitor: inconclusive
